High-throughput results as filed in PubChem.
KCNQ2 enhance: potentiators of rat KCNQ2 potassium channel | O88943 | CHO-K1 KCNQ2, FluxOR thallium flux fluorescence; stronger effect = higher value | B-score at 10 µM | hit rate 0.54% among 310,000;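 active = fluorescence ratio B-score at least 3 SD of library B-scores, with initial fluorescence B-score within 3 of them, cut at about 5.3 in these data; same plate scores as AID 2156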;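 note: B-score of peak minus minimum over baseline fluorescence ratio after K+ and Tl+ stimulus; positive B-score means potentiation of KCNQ2 with more thallium influx and brighter signal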
KCNQ2 inh: KCNQ2 (rat) channel inhibition; O88943; CHO-K1 KCNQ2, FluxOR thallium flux, 20 min; stronger effect = lower value; B-score at 10 µM; hit rate 1.1% among 310,000;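 active = fluorescence ratio B-score at most minus 3 library SDs, with starting brightness B-score within 2 library SDs, cut at about -5.5 in these data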
KCNQ2 block conf: confirmation of rat KCNQ2 potassium channel inhibitors; shares compounds with KCNQ2 inh; KCNQ2-expressing cells, thallium flux, inhibition; stronger effect = lower value; activity change, negative = inhibition, % at 10 µM; hit rate 57% among 1,000; AID 493025
KCNQ1 spec: selectivity of KCNQ2 inhibitors against human KCNQ1; shares compounds with KCNQ2 inh; KCNQ1-expressing cells, FluxOR thallium flux fluorescence; stronger effect = lower value; activity change, negative = inhibition, % at 10 µM; hit rate 15% among 1,000;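 active = activity change at least 3 SD of negative controls below their mean in both duplicate wells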;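 note: CHO cells stably transfected with KCNQ1 and depolarized by potassium stimulus; peak minus minimum fluorescence over baseline after thallium addition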
CHO Tl ctr: activity in parental CHO cells lacking KCNQ2. activity change, % at 10 µM. shares compounds with KCNQ2 inh. AID 493029. hit rate 14% among 1,000. thallium flux counter-screen; stronger effect = lower value
KCNQ2 patch conf: confirmation of rat KCNQ2 potassium channel inhibitors. shares compounds with KCNQ2 inh. calls only at 10 µM. hit rate 49% among 550. KCNQ2-expressing cells, automated patch clamp current
Large screens that a line does not name were inactive (follow-up assays come after a bar, where shown). Only some compounds are listed: those with a hit (about 1.6% of all), similar ones and a draw of the others. Unless noted, the rule behind the calls is not given here.

O=C(COc1ccccc1F)NNC(=O)c1cccc(-n2cccc2)c1	none
COc1ccc(CCNC(=O)c2ccc3c(c2)N(Cc2ccc(F)cc2)CCS3)c(OC)c1	KCNQ2 inh -8.09 | KCNQ2 block conf inactive | KCNQ1 spec inactive | CHO Tl ctr inactive
CCN1CCN(CCCNC(=O)CN2C(=O)c3cccnc3Oc3ccc(Cl)cc32)CC1	none (no result: KCNQ2 enhance)
COc1ccc(C(=O)Nc2ccccc2C(=O)N2CCOCC2)cc1	none (no result: KCNQ2 enhance)
c1ccc(-c2n[nH]c(-c3ccccc3)c2-c2nc3ccccc3[nH]2)cc1	KCNQ2 inh -9.2 | KCNQ2 block conf -36% | KCNQ1 spec inactive | CHO Tl ctr inactive | KCNQ2 patch conf active
COc1ccccc1Nc1nc(N)nc(CN2CCCCC2)n1	none (no result: KCNQ2 enhance)
O=C(Nc1cccc(-c2csc(Nc3ccccc3)n2)c1)c1ccccc1	KCNQ2 inh -6.8 | KCNQ2 block conf inactive | KCNQ1 spec inactive | CHO Tl ctr inactive
O=C(CCc1ccccc1)NC1CCSC1=O (configuration not stated)	none
CC(C)[C@H](NC(=O)OC(C)(C)C)c1nnc(S(=O)(=O)Cc2c(F)cccc2Cl)o1	none
C=CCc1ccc(OCCn2nnc3ccccc32)c(OC)c1	none
O=C(CC1C(=O)N(c2ccccc2)C(=S)N1c1ccccc1)c1ccccc1 (configuration not stated)	none (no result: KCNQ2 enhance)
Cc1cc(C(=O)Nc2ccccc2Cl)c2ccccc2n1	KCNQ2 inh -6.9 | KCNQ2 block conf -31% | KCNQ1 spec inactive | CHO Tl ctr inactive | KCNQ2 patch conf active
CC(C)C(CCNC(=O)CN1C(=O)c2ccccc2C1=O)c1ccco1 (configuration not stated)	none (no result: KCNQ2 enhance)
O=C(O)COc1ccc(=O)n(-c2ccccc2)n1	none
C=CCn1c(=O)c(C(=O)NCc2ccccc2Cl)c(O)c2ccccc21	KCNQ2 inh -7.1 | KCNQ2 block conf inactive | KCNQ1 spec inactive | CHO Tl ctr inactive
Cc1ccccc1OCCn1c(S(=O)(=O)O)nc2c(N)ncnc21	none
Cc1ccc(C)c(NC(=O)CSc2nnc(CSc3nc(C)cc(C)n3)n2Cc2ccco2)c1	none (no result: KCNQ2 enhance)
CCOC(=O)C1=NNC(C(=O)c2ccccc2)C1c1ccc(C)cc1 (configuration not stated)	none (no result: KCNQ2 enhance)
O=C(c1nnsc1S(=O)(=O)c1ccc(Cl)cc1)N1CCOCC1	none
O=C(CCN1CCOCC1)c1ccc(Br)cc1	KCNQ2 inh -7.4 | KCNQ2 block conf -47% | KCNQ1 spec -50% | CHO Tl ctr -36% | KCNQ2 patch conf inactive
CCS(=O)(=O)c1ccc(N=Nc2ccc(O)c3ncccc23)c(OC)c1	none
Cc1ccc(S(=O)(=O)c2c(C)nn(C(C)(C)C)c2OC(=O)C2CCCC2)cc1	none (no result: KCNQ2 enhance)
Cc1ccc(Sc2nc(C)c([N+](=O)[O-])c(C)c2C#N)cc1	none (no result: KCNQ2 enhance)
O=C(Nc1ccccc1Cl)c1ccccc1Cl	none (no result: KCNQ2 enhance)
Cc1ccc(C(C)C)c(OCCNC(=S)Nc2cccc3ccccc23)c1	KCNQ2 inh -6.7 | KCNQ2 block conf inactive | KCNQ1 spec inactive | CHO Tl ctr inactive
C=CCNC(=O)NC(=O)COC(=O)CC(NC(N)=O)c1ccc(Cl)cc1 (configuration not stated)	none
Cc1nc(N2CCN(Cc3ccccc3)CC2)nc2c1C(=O)CC(c1ccco1)C2 (configuration not stated)	KCNQ2 inh -9.6 | KCNQ2 block conf inactive | KCNQ1 spec inactive | CHO Tl ctr inactive
CCOC(=O)C1=NNC(C(=O)c2ccccc2)C1c1ccc(Cl)cc1 (configuration not stated)	KCNQ2 inh -8.8 | KCNQ2 block conf -18% | KCNQ1 spec inactive | CHO Tl ctr inactive | KCNQ2 patch conf inactive
COC(=O)/C(=C\Nc1ccc(Cl)c2ccccc12)c1ncc(C(F)(F)F)cc1Cl	KCNQ2 inh -8.4 | KCNQ2 block conf -18% | KCNQ1 spec inactive | CHO Tl ctr inactive | KCNQ2 patch conf inactive
CCCCn1c(NCc2ccc3c(c2)OCO3)nc2ccccc21	KCNQ2 inh -8.5 | KCNQ2 block conf -33% | KCNQ1 spec inactive | CHO Tl ctr inactive | KCNQ2 patch conf active
Cc1nc(-c2ccccc2)sc1C1(C)CC(c2cccc(F)c2)=NO1 (configuration not stated)	none
O=C(NCc1ccco1)c1csc(Nc2ccccc2Cl)n1	KCNQ2 inh -8.3 | KCNQ2 block conf inactive | KCNQ1 spec inactive | CHO Tl ctr inactive
COc1ccc(CNC(=O)CN(Cc2ccc(C)cc2)S(=O)(=O)c2ccc(Cl)cc2)cc1	KCNQ2 inh -6.7 | KCNQ2 block conf inactive | KCNQ1 spec inactive | CHO Tl ctr inactive
CCCOc1ccc(C(=O)ON=C2CCN(C)CC2)cc1	none
O=C1c2nccnc2C(=O)N1c1ccc(C(F)(F)F)cc1	none
COc1ccc(-c2cc(C(=O)Nc3ccccc3O)c3ccccc3n2)cc1OC	KCNQ2 inh -6.9 | KCNQ2 block conf inactive | KCNQ1 spec inactive | CHO Tl ctr inactive
C#CCCOC(=O)N1C2=NC(C(=O)OC)=C(C(=O)OC)[C@@H]3N(CC=C)c4ccccc4[C@]23C[C@H]1C(=O)OC	none
CCOC(=O)N1CCC(n2c(SCC(=O)NCCc3ccc(S(N)(=O)=O)cc3)nc3ccccc3c2=O)CC1	none
O=[N+]([O-])c1c(NCc2ccccc2)cc(N2CCc3ccccc3C2)c2nonc12	none (no result: KCNQ2 enhance)
CC(C)Oc1ccc(N2CC(C(=O)NC3=NCCS3)CC2=O)cc1 (configuration not stated)	none
O=C(CSc1nc2ccccc2o1)Nc1ccc(N2CCOCC2)cc1	none (no result: KCNQ2 enhance)
O=C(CNC(=O)N1CC(=O)Nc2ccccc21)Nc1cc(Cl)ccc1Cl	none (no result: KCNQ2 enhance)
COc1cc(CN2CCN(c3ncccn3)CC2)cc(OC)c1	none
CC(C)(C)OC(=O)N1CCC[C@H]1c1nnc(SCc2ccc(Cl)cc2Cl)o1	KCNQ2 inh -7.2 | KCNQ2 block conf inactive | KCNQ1 spec inactive | CHO Tl ctr inactive
Fc1ccc(CSc2nnc(-c3ccncc3)o2)cc1	none
OC(CNCC1CCCO1)Cn1c2ccccc2c2ccccc21 (configuration not stated)	none (no result: KCNQ2 enhance)
O=C(NNC(=O)C1CCCN(c2ncccn2)C1)c1ccncc1 (configuration not stated)	none
COc1ccccc1S(=O)(=O)Cc1ccc(C(=O)N2CCN(c3cccc(Cl)c3)CC2)o1	KCNQ2 inh -10 | KCNQ2 block conf -37% | KCNQ1 spec inactive | CHO Tl ctr inactive | KCNQ2 patch conf inactive
Cc1ccc(C(C[N+](=O)[O-])Sc2ccc(N)cc2)cc1 (configuration not stated)	KCNQ2 inh -9.36 | KCNQ2 block conf -29.5% | KCNQ1 spec inactive | CHO Tl ctr inactive | KCNQ2 patch conf inactive
CCN1C(=O)CSC1=NC12CC3CC(CC(C3)C1)C2	KCNQ2 inh -7.84 | KCNQ2 block conf -32.0% | KCNQ1 spec -29.5% | CHO Tl ctr -30.0% | KCNQ2 patch conf inactive
CN(C)CCNC(=O)CNC(=S)N(Cc1ccccc1)Cc1cccnc1	none (no result: KCNQ2 enhance)
CCn1c(CSCc2ccc(F)cc2)nnc1SCC(=O)NCc1ccccc1	none (no result: KCNQ2 enhance)
Cc1cccc(-c2noc(CN(C)S(=O)(=O)c3cc(Cl)ccc3Cl)n2)c1	KCNQ2 inh -11 | KCNQ2 block conf inactive | KCNQ1 spec inactive | CHO Tl ctr inactive
